# Assay results as given in PubChem BioAssay (NCATS).
# Records with an inconclusive call do not appear. Calls of active or inactive are those of the source. Calls come from the whole dose curve; as a rule, active = well fitted inhibition curve with a large enough effect; inconclusive = small, poorly fitted or top-dose-only effect; inactive = no such curve, though single readings can be large or run the other way.
# Experiment: HTS Assay for Allosteric Antagonists of the Human D2 Dopamine Receptor: Hit Validation in HTRF (AID 624455);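 note: stable D1 dopamine receptor cell line scored for blocking the D1 response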
# Details: Cells stably expressing D1 dopamine receptor, inhibition mode; series mostly up to 46.1 µM; activity, negative = inhibition: at the top concentration
# Summary of the method: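 Inhibition of the D1-mediated response is measured by HTRF in cells that stably express the D1 dopamine receptor. Compounds reaching this step are hits from calcium-flux antagonism testing at EC80 dopamine in inducible Hek293 Trex D2 cells.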
# % is set by controls: 0 for no effect and ±100 for the full control effect.
row,SMILES,"activity, negative = inhibition"
1,CNC(=O)[C@H]1O[C@@H](n2cnc3c(NCc4cccc(I)c4)ncnc32)[C@H](O)[C@@H]1O,0.425% (inactive)
2,CCCC1(C)C(C#N)(C#N)C1(C#N)C#N,2.7% (inactive)
3,CC(=O)/C=C1\C(=O)N(C)c2ccccc21,2.13% (inactive)
4,C=CC(C)=C[C@@]1(C)SC(=O)C(C)=C1O,1.78% (inactive)
5,C[C@@H](NC(=O)/C(C#N)=C/c1ccc(O)c(O)c1)c1ccccc1,2.92% (inactive)
6,O=C(Nc1ccccc1)c1cc([N+](=O)[O-])ccc1Cl,5.15% (inactive)
7,NC(=O)C(=O)O,-2.54% (inactive)
8,O=C(c1ccc(OCCCc2cnc[nH]2)cc1)C1CC1,1.01% (inactive)
9,CCCCCCCC/C=C\CCCCCCCC(=O)NCCO,1.3% (inactive)
10,O=C(/C=C/c1ccc(O)c(O)c1)OCCc1ccccc1,2.34% (inactive)
11,Cc1cc(NC(=O)Nc2ccc3c(ccn3C)c2)sn1,5.34% (inactive)
12,N#C/C(=C\c1ccc(O)c(O)c1)C(=O)c1ccc(O)c(O)c1,2.61% (inactive)
13,O=C(O)CNC(=O)C(CS)Cc1ccccc1 (configuration not stated),-1.79% (inactive)
14,CC1CN(S(=O)(=O)c2cccc3cnccc23)CCN1 (configuration not stated),-2.91% (inactive)
15,O=C1NC(O)=NC1(c1ccccc1)c1ccccc1,-4.15% (inactive)
16,C[N+](C)(CCCCCC[N+](C)(C)CCCN1C(=O)c2cccc3cccc(c23)C1=O)CCCN1C(=O)c2cccc3cccc(c23)C1=O,0.932% (inactive)
17,CSc1nc(N)c2ncn([C@@H]3O[C@H](COP(=O)(O)OP(=O)(O)OP(=O)(O)O)[C@@H](O)[C@H]3O)c2n1,-11.5% (inactive)
